For some of these results: Potency and affinity values are given separately. Activity calls are given as the source filed them.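 The calls were made as follows, unless noted: active = calcium signal ratio cut to more than 3 SD under the fully stimulated control mean yet still positive, in both repeats and the primary screen; inactive = the rest.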
How the values were obtained:
[1] = system: TRPC4 beta (transient receptor potential cation channel C4), mouse; assay: activators of mouse TRPC4 channel, confirmation, cell-based, Fluo4 calcium, HEK293 TRPC4beta/mu-opioid, duplicates, 10 µM (AID 2426;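 active = fluorescence ratio normalized to control raised more than 50% in primary screen plus both repeat runs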); details: Fluo4 calcium fluorescence, at 10 µM; stronger effect = higher value
[2] = system: transient receptor potential cation channel C4 beta (TRPC4), mouse; assay: activators of mouse TRPC4 channel, confirmation, cell-based, second round, Fluo4, HEK293 TRPC4beta/mu-opioid, 1 µM (AID 2461;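 active = primary screen active and over 50% activation in each of two duplicate runs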); details: Fluo4 calcium fluorescence, at 1 µM; stronger effect = higher value
[3] = system: TRPC4 (transient receptor potential cation channel C4 beta), mouse; assay: positive allosteric modulators of mouse TRPC4, confirmation, cell-based, second round, Fluo-4, HEK293 TRPC4beta/mu-opioid, 1 µM (AID 2554;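 active = primary screen hit whose fluorescence ratio, in both repeats, exceeds the weak agonist control mean by 3 SD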); details: DAMGO EC20, Fluo-4 calcium flux, at 1 µM; stronger effect = higher value
[4] = system: TRPC4 beta (transient receptor potential cation channel C4), mouse; assay: positive allosteric modulators of mouse TRPC4, confirmation, cell-based, Fluo-4, HEK293 TRPC4beta/mu-opioid (AID 2555;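 active = primary screen hit whose calcium fluorescence ratio, in both repeats, exceeds the weak agonist control mean by 3 SD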); details: DAMGO EC20, Fluo-4 calcium flux, at 10 µM; stronger effect = higher value
[5] = molecular target: Short transient receptor potential channel 4 (Mus musculus) (UniProt Q9QUQ5); assay: inhibitors of mouse TRPC4 channel, confirmation, cell-based, Fluo4, HEK293 TRPC4beta/mu-opioid (AID 2636;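 active = calcium signal cut by more than 3 SD below the full-agonist control yet still positive, in both repeats and the earlier primary screen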); details: DAMGO, Fluo4 calcium flux, at 10 µM; stronger effect = higher value
Sequence of Short transient receptor potential channel 4 (Mus musculus) (Q9QUQ5 whole entry, looked up): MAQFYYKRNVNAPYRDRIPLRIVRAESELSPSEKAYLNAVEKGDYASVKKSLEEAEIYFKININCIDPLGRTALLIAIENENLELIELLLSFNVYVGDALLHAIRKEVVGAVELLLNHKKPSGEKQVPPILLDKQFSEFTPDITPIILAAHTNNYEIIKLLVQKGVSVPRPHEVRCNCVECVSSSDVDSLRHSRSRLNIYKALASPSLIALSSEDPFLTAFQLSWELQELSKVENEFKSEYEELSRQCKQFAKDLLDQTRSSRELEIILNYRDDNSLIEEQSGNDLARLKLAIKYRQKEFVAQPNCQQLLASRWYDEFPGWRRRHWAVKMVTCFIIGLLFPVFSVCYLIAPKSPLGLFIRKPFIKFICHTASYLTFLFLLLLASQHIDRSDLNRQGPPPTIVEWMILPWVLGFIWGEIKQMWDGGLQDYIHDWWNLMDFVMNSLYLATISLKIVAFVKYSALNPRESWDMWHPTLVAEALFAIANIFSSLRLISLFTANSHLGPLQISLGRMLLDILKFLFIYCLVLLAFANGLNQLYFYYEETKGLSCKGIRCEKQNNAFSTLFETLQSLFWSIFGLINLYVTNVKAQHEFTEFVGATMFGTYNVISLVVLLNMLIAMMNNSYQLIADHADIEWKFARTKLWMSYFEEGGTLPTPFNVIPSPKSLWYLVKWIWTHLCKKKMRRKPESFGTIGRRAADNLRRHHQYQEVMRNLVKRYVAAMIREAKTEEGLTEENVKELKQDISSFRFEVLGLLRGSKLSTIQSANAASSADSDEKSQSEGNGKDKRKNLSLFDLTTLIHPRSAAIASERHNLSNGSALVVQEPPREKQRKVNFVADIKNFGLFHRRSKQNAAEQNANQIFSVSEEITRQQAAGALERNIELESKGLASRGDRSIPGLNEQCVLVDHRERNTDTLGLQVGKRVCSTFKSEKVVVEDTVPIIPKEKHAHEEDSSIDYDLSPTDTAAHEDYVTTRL

[6] = molecular target: Short transient receptor potential channel 4 (Mus musculus) (UniProt Q9QUQ5); assay: inhibitors of mouse TRPC4 channel, confirmation, cell-based, second round, Fluo4, HEK293 TRPC4beta/mu-opioid, 1 µM (AID 2637); details: Fluo4 calcium flux, DAMGO, at 1 µM; stronger effect = higher value;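 as to inhibition: percent of integrated ratio relative to wells lacking test compound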
[7] = molecular target: Short transient receptor potential channel 4 (Mus musculus) (UniProt Q9QUQ5); assay: mouse TRPC4 channel activators, dose response, cell-based, HEK293 TRPC4/mu-opioid, Fluo-4 calcium (AID 434937;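 active = primary screen activator hit with a dose response curve and TRPC4 channel activation at any tested dose; inactive = no activation, no dose response, or not a primary hit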)
[8] = molecular target: Short transient receptor potential channel 4 (Mus musculus) (UniProt Q9QUQ5); assay: TRPC4 positive allosteric modulators, dose response, cell-based, HEK293 TRPC4/mu-opioid, Fluo-4 calcium, EC20 DAMGO (AID 434941;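 active = earlier screen potentiator hit that boosts the TRPC4 ion channel at some dose, with a dose response; inactive = no potentiation, no dose response, or not a prior hit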;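 also: calcium entry triggered by an EC20 dose of DAMGO at the co-expressed mu-opioid receptor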)
[9] = molecular target: Short transient receptor potential channel 6 (Mus musculus) (UniProt Q61143); assay: inhibition of mouse TRPC6 channel, confirmation, selectivity assay for TRPC4 inhibitor project, cell-based, HEK293, membrane potential dye, duplicate (AID 434948;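 active = active in primary screen and both duplicates, each dropping signal beyond three positive-control SD with fluorescence still positive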); details: HEK293 TRPC6, membrane potential dye fluorescence, at 10 µM, stimulated with maximal-effect acetylcholine; stronger effect = higher value
Sequence of Short transient receptor potential channel 6 (Mus musculus) (Q61143 whole entry, looked up): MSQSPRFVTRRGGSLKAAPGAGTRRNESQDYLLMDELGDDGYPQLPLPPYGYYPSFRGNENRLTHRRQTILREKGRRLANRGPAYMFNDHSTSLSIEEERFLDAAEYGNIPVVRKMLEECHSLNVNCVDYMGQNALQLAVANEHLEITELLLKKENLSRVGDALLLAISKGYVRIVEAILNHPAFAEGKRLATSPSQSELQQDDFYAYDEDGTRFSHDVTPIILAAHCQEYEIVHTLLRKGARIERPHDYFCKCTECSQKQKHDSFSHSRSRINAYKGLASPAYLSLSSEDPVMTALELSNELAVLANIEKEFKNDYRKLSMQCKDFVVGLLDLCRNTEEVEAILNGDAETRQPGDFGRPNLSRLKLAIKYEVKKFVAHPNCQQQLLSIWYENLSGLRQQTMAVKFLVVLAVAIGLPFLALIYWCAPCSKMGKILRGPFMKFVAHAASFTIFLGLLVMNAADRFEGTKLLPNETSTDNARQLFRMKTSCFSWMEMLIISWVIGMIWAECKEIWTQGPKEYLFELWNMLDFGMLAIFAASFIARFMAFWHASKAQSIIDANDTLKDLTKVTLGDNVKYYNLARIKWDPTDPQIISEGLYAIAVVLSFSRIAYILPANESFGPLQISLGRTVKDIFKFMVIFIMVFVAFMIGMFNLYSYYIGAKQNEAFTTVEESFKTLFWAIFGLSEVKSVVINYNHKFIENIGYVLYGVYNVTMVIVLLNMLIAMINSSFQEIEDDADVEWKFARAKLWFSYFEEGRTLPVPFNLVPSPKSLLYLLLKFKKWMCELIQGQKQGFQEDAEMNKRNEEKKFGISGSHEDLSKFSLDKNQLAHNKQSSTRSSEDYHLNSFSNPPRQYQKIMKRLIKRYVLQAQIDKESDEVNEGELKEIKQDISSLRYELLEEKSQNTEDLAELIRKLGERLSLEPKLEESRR

[10] = molecular target: Short transient receptor potential channel 6 (Mus musculus) (UniProt Q61143); assay: activation of mouse TRPC6 channel, confirmation, selectivity assay for TRPC4 activator project, cell-based, HEK293, membrane potential dye, duplicate (AID 434950;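 active = membrane potential signal rise above negative control mean plus 3 SD in both duplicates, also active in the earlier TRPC4 screen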); details: HEK293 TRPC6, membrane potential fluorescence, at 10 µM; stronger effect = higher value
[11] = molecular target: Short transient receptor potential channel 6 (Mus musculus) (UniProt Q61143); assay: TRPC6 potentiation by TRPC4 potentiator hits, confirmation, selectivity assay for TRPC4 potentiator project, HEK293 cells, membrane potential dye, duplicate (AID 434952;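 active = compound raising the membrane signal above positive-control mean plus 3 SD in both repeats, and a primary screen hit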); details: HEK293 TRPC6, membrane potential dye fluorescence, at 10 µM, maximal acetylcholine added after compound; stronger effect = higher value
[12] = molecular target: Short transient receptor potential channel 4 (Mus musculus) (UniProt Q9QUQ5); assay: calcium flux activators in TRPC4/5HT1a cells, counter-screen for TRPC4 activator project, cell-based, second counter screen, HEK293 TRPC4/5HT1a, Fluo-4 (AID 434977;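 active = calcium signal rise above buffer-control mean plus 5 SD in both duplicates, and also a hit in the primary screen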); details: Fluo-4 calcium flux, at 10 µM; stronger effect = higher value
[13] = calcium flux inhibitors in TRPC4/5HT1a cells, confirmation, counter-screen for TRPC4 inhibitor project, cell-based, second counter screen, HEK293 TRPC4/5HT1a, Fluo-4 (AID 434978;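 active = primary screen active whose calcium signal fell more than 3 SD beyond the full-serotonin control mean in both duplicate plates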); details: Fluo-4 calcium flux, at 10 µM, serotonin added to trigger calcium flux; stronger effect = higher value
[14] = system: TRPC4 (mouse), co-expressed with 5HT1a in HEK293; assay: calcium flux potentiators in TRPC4/5HT1a cells, confirmation, counter-screen for TRPC4 potentiator project, cell-based, second counter screen, HEK293 TRPC4/5HT1a, Fluo-4 (AID 434979;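 active = signal rise over 3 SD above mean of control wells given weak agonist, in both repeats and first screen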); details: Fluo-4 calcium flux, at 10 µM, serotonin added at its EC20 dose; stronger effect = higher value
[15] = calcium flux activation in mu-opioid HEK293 cells, confirmation, counter-screen for TRPC4 activator project, cell-based, HEK293 mu-opioid receptor line (AID 449723;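 active = hit in primary screen, with calcium signal over 5 SD above buffer well mean in both duplicates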;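 also: counter screen cells carry the mu-opioid receptor alone and lack TRPC4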); details: Fluo-4 calcium fluorescence, at 10 µM; stronger effect = higher value
[16] = calcium flux enhancement in mu-opioid HEK293 cells, confirmation, counter-screen for TRPC4 allosteric potentiator project, cell-based, HEK293 mu-opioid receptor line (AID 449724;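 active = calcium signal rise more than 3 SD above the low-dose agonist control mean, in both duplicate plates and the primary screen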); details: Fluo-4 calcium flux, at 10 µM, compound added before EC20 DAMGO stimulus; stronger effect = higher value

Measured: inhibition

Cc1cc2cc(C#N)c(NCCNC(=S)NCCCN3CCOCC3)nc2cc1C
active: [5] 94% | [13] 26.6%
inactive: all other assays above

CC1CCc2c(sc(/N=C/N(C)C)c2C#N)C1 (stereo unspecified)
active: [5] 78%
inactive: all other assays above

O=C(C[n+]1cccc(CNC(=O)c2ccc(OC(F)F)cc2)c1)Nc1ccc(SC(F)F)cc1
active: [5] 94%
inactive: all other assays above

Cc1cc(N/N=C/c2ccccc2F)c2ccccc2n1
active: [5] 97% | [6] 67% | [13] 13.1%
inactive: all other assays above

Cc1ccc2cc(CN(CCCN3CCOCC3)C(c3nnnn3Cc3ccco3)C(C)C)c(=O)[nH]c2c1C (stereo unspecified)
active: [5] 98% | [6] 72%
inactive: all other assays above

Cc1oc(-c2ccc(Cl)cc2)nc1CN1CCC(C(=O)NCc2cccs2)CC1
active: [5] 79% | [13] 26.7%
inactive: all other assays above

O=C(CN1CCN(Cc2ccccc2Cl)CC1)N=Nc1c(O)[nH]c2ccccc12
active: [5] 90% | [6] 50%
inactive: all other assays above

CCOC(=O)C1(Cc2ccccc2C)CCCN(Cc2ccc(NC(C)=O)cc2)C1 (stereo unspecified)
active: [5] 83%
inactive: all other assays above

Cc1nn(C(=O)CNS(=O)(=O)c2ccccc2)c(C)c1Sc1ccc(Cl)cc1
active: [5] 89% | [6] 62% | [9] 52.5% | [13] 11.3%
inactive: all other assays above

CCC(=O)N1CCc2cc(S(=O)(=O)NCCN3CCCCC3CC)ccc21 (stereo unspecified)
active: [5] 94% | [6] 59% | [13] 17.9%
inactive: all other assays above

Nc1c2c(nc3ccccc13)CCC2
active: [5] 97% | [6] 44% | [9] 16.5% | [13] 29.6%
inactive: all other assays above

Cc1ccc(Cn2c(=N)n(CC(O)c3ccco3)c3ccccc32)cc1 (stereo unspecified)
active: [5] 94% | [6] 63% | [9] 37% | [13] 17.1%
inactive: all other assays above

Brc1ccc(N/N=C(/N=Nc2nn[nH]n2)c2ccccc2)cc1
active: [9] 25.5% | [13] 30.4%
inactive: all other assays above

CCCc1nc2ccccc2n1Cc1ccccc1OC
active: [5] 88% | [13] 32.4%
inactive: all other assays above

Cc1cc(Nc2cccc(O)c2)c2ccccc2n1
active: [5] 86% | [9] 55%
inactive: all other assays above

Cc1ccc(Nc2cc(C)nc3ccc(C)cc23)cc1
active: [9] 35% | [13] 25.7%
inactive: all other assays above
